“And” between values parts separate entries of the source, which are not always exact repeats. Equal entries are not always repeated. The campaign covered roughly 5,500 compounds. About 2,000 (36%) were called active. Inconclusive results (about 18%) are left out. No stated cut-off is given here; in the data, active means normalized growth mostly below about 0.91 (no sharp cut-off); inconclusive means no clear call, values can overlap the other calls; inactive means mostly above about 0.92. The list shows a part of the results.
Assay: chemical genetic growth profiling, strain panel (AID 1159580);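 further: tested at 20 µM; growth read once vehicle control cultures reached saturation at 30 °C; 1 = growth at the plate median or of vehicle wells; lower values mean less growth of the strain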
Details: growth OD

Measured: normalized growth

COc1cccc(OC)c1OCCNCC1COc2ccccc2O1 (centres undefined)
inactive: S. cerevisiae deletion strains, locus YAL013W, strain DEP1, active compounds read low 1.02 | S. cerevisiae deletion strains, locus YAL040C, strain CLN3, active compounds read low 0.995 | S. cerevisiae deletion strains, locus YBR021W, strain FUR4, active compounds read low 0.991 | S. cerevisiae deletion strains, locus YBR229C, strain ROT2, active compounds read low 1.01 | S. cerevisiae deletion strains, locus YCL029C, strain bik1, active compounds read low 0.982 | S. cerevisiae deletion strains, locus YCL061C, strain MRC1 (second series), active compounds read low 0.999 | S. cerevisiae deletion strains, locus YDL035C, strain GPR1, active compounds read low 1.01 | S. cerevisiae deletion strains, locus YDL074C, strain BRE1, active compounds read low 1.04 | S. cerevisiae deletion strains, locus YDL101C, strain DUN1, active compounds read low 1.03 | S. cerevisiae deletion strains, locus YDL134C, strain PPH21, active compounds read low 1.01 | S. cerevisiae deletion strains, locus YDL185W, strain tfp1, active compounds read low 0.991 | S. cerevisiae deletion strains, locus YDL192W, strain arf1, active compounds read low 0.99 | S. cerevisiae deletion strains, locus YDR101C, strain arx1, active compounds read low 0.965 | S. cerevisiae deletion strains, locus YDR150W, strain NUM1, active compounds read low 1.02 | S. cerevisiae deletion strains, locus YDR162C, strain NBP2, active compounds read low 1.04 | S. cerevisiae deletion strains, locus YDR318W, strain mcm21, active compounds read low 0.966 | S. cerevisiae deletion strains, locus YDR363W, strain ESC2, active compounds read low 0.955 | S. cerevisiae deletion strains, locus YDR388W, active compounds read low 0.983 | S. cerevisiae deletion strains, locus YDR502C, strain sam2, active compounds read low 0.995 | S. cerevisiae deletion strains, locus YEL061C, strain CIN8, active compounds read low 1.01 | S. cerevisiae deletion strains, locus YER002W, strain NOP16, active compounds read low 1 | S. cerevisiae deletion strains, locus YER110C, active compounds read low 0.978 | S. cerevisiae deletion strains, locus YER155C, strain BEM2, active compounds read low 1.01 | S. cerevisiae deletion strains, locus YER167W, strain BCK2, active compounds read low 1 | S. cerevisiae deletion strains, locus YGL078C, strain dbp3, active compounds read low 0.991 | S. cerevisiae deletion strains, locus YGL086W, strain mad1, active compounds read low 0.974 | S. cerevisiae deletion strains, locus YGL248W, strain PDE1, active compounds read low 1.02 | S. cerevisiae deletion strains, locus YGR078C, strain PAC10, active compounds read low 1.03 | S. cerevisiae deletion strains, locus YGR135W, strain pre9, active compounds read low 0.975 | S. cerevisiae deletion strains, locus YGR229C, strain SMI1, active compounds read low 1.01 and 0.909 | S. cerevisiae deletion strains, locus YGR252W, strain gcn5, active compounds read low 0.907 | S. cerevisiae deletion strains, locus YHR030C, strain SLT2, active compounds read low 1.01 | S. cerevisiae deletion strains, locus YHR079C, strain IRE1 (second series), active compounds read low 0.978 | S. cerevisiae deletion strains, locus YHR094C, strain hxt1, active compounds read low 0.992 | S. cerevisiae deletion strains, locus YHR129C, strain ARP1, active compounds read low 1.01 | S. cerevisiae deletion strains, locus YHR200W, strain rpn10, active compounds read low 0.977 | S. cerevisiae deletion strains, locus YIL066C, strain RNR3, active compounds read low 1.01 | S. cerevisiae deletion strains, locus YIL073C, strain SPO22, active compounds read low 0.999 | S. cerevisiae deletion strains, locus YIL125W, strain kgd1, active compounds read low 0.97 | S. cerevisiae deletion strains, locus YIR030C, strain dcg1, active compounds read low 0.986 | S. cerevisiae deletion strains, locus YJL095W, strain BCK1, active compounds read low 0.992 | S. cerevisiae deletion strains, locus YJL134W, strain LCB3, active compounds read low 1.01 | S. cerevisiae deletion strains, locus YJL168C, strain set2, active compounds read low 0.98 | S. cerevisiae deletion strains, locus YJL187C, strain SWE1 (second series), active compounds read low 1.02 | S. cerevisiae deletion strains, locus YJR043C, strain POL32, active compounds read low 1.01 | S. cerevisiae deletion strains, locus YJR075W, strain HOC1, active compounds read low 1.01 and 0.99 | S. cerevisiae deletion strains, locus YKL009W, strain mrt4, active compounds read low 1 | S. cerevisiae deletion strains, locus YKL068W, active compounds read low 0.995 | S. cerevisiae deletion strains, locus YKL085W, strain MDH1 (second series), active compounds read low 1.03 | S. cerevisiae deletion strains, locus YKL085W, strain MDH1, active compounds read low 1.03 | S. cerevisiae deletion strains, locus YKL190W, strain CNB1, active compounds read low 1.01 | S. cerevisiae deletion strains, locus YKR001C, strain vps1, active compounds read low 0.999 | S. cerevisiae deletion strains, locus YLR039C, strain RIC1, active compounds read low 1.11 | S. cerevisiae deletion strains, locus YLR058C, strain SHM2, active compounds read low 1.02 | S. cerevisiae deletion strains, locus YLR102C, strain apc9, active compounds read low 0.983 | S. cerevisiae deletion strains, locus YLR262C, strain YPT6, active compounds read low 1.16 | S. cerevisiae deletion strains, locus YLR268W, strain sec22, active compounds read low 0.98 | S. cerevisiae deletion strains, locus YLR330W, strain CHS5, active compounds read low 1.01 | S. cerevisiae deletion strains, locus YLR342W, strain FKS1 (second series), active compounds read low 0.965 | S. cerevisiae deletion strains, locus YLR371W, strain rom2, active compounds read low 0.982 | S. cerevisiae deletion strains, locus YLR418C, strain cdc73, active compounds read low 0.983 | S. cerevisiae deletion strains, locus YML016C, strain PPZ1, active compounds read low 1.01 | S. cerevisiae deletion strains, locus YML032C, strain rad52, active compounds read low 0.96 | S. cerevisiae deletion strains, locus YML124C, strain tub3, active compounds read low 0.989 | S. cerevisiae deletion strains, locus YMR078C, strain ctf18, active compounds read low 0.985 | S. cerevisiae deletion strains, locus YMR223W, strain ubp8, active compounds read low 0.963 | S. cerevisiae deletion strains, locus YMR263W, strain SAP30, active compounds read low 1.02 and 0.998 | S. cerevisiae deletion strains, locus YMR307W, strain GAS1, active compounds read low 1.08 and 0.993 | S. cerevisiae deletion strains, locus YNL067W, strain RPL9B, active compounds read low 1.02 | S. cerevisiae deletion strains, locus YNL128W, strain TEP1, active compounds read low 1.02 and 1.01 | S. cerevisiae deletion strains, locus YNL153C, strain GIM3, active compounds read low 1.03 | S. cerevisiae deletion strains, locus YNL175C, strain NOP13, active compounds read low 1.02 | S. cerevisiae deletion strains, locus YNL197C, strain WHI3, active compounds read low 1.04 | S. cerevisiae deletion strains, locus YNL224C, strain SQS1, active compounds read low 0.999 | S. cerevisiae deletion strains, locus YNL233W, strain BNI4, active compounds read low 1.02 | S. cerevisiae deletion strains, locus YNL250W, strain rad50, active compounds read low 1.01 | S. cerevisiae deletion strains, locus YNL271C, strain bni1, active compounds read low 0.983 | S. cerevisiae deletion strains, locus YNL298W, strain CLA4, active compounds read low 0.977 | S. cerevisiae deletion strains, locus YNL307C, strain MCK1, active compounds read low 0.975 | S. cerevisiae deletion strains, locus YNL322C, strain KRE1, active compounds read low 1.02 and 0.982 | S. cerevisiae deletion strains, locus YNR052C, strain pop2, active compounds read low 0.966 | S. cerevisiae deletion strains, locus YOL006C, strain TOP1, active compounds read low 1.03 | S. cerevisiae deletion strains, locus YOL012C, strain htz1 1.66 | S. cerevisiae deletion strains, locus YOL147C, strain pex11, active compounds read low 0.991 | S. cerevisiae deletion strains, locus YOR061W, strain CKA2, active compounds read low 1.02 | S. cerevisiae deletion strains, locus YOR069W, strain VPS5, active compounds read low 1.01 | S. cerevisiae deletion strains, locus YOR083W, strain WHI5 (second series), active compounds read low 1.02 | S. cerevisiae deletion strains, locus YOR136W, strain idh2, active compounds read low 0.992 | S. cerevisiae deletion strains, locus YOR144C, strain elg1, active compounds read low 0.994 | S. cerevisiae deletion strains, locus YOR184W, strain ser1, active compounds read low 0.954 | S. cerevisiae deletion strains, locus YOR316C, strain cot1, active compounds read low 0.988 | S. cerevisiae deletion strains, locus YPL055C, strain LGE1, active compounds read low 1.07 and 0.961 | S. cerevisiae deletion strains, locus YPL241C, strain CIN2, active compounds read low 1.01 | S. cerevisiae deletion strains, locus YPR119W, strain clb2, active compounds read low 0.983 | S. cerevisiae deletion strains, locus YPR141C, strain kar3, active compounds read low 0.987 | S. cerevisiae deletion strains, locus YPR163C, strain tif3, active compounds read low 0.985 | S. cerevisiae deletion strains, locus YPR167C, strain met16, active compounds read low 0.986 | S. cerevisiae deletion strains, strain wtn01, active compounds read low 0.988 | S. cerevisiae strains, strain wild type, active compounds read low 1.01
